Assay outcomes (PubChem BioAssay)
Cruzain inh noDet: qHTS Assay for Promiscuous and Specific Inhibitors of Cruzain (without detergent); Potency, µM, for the others: max response, negative = inhibition, hits mostly inhibitors; Cruzipain (Trypanosoma cruzi), P25779; 200,000 tested, 2.3% active; purified cruzain, Z-FR-AMC fluorescence, no detergent;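 also: plate controls were enzyme without inhibitor for no effect and buffer without enzyme for full effect; nearly all actives have a fitted effect of over 40% in size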
Target sequence (P25779 123-467 limits assumed): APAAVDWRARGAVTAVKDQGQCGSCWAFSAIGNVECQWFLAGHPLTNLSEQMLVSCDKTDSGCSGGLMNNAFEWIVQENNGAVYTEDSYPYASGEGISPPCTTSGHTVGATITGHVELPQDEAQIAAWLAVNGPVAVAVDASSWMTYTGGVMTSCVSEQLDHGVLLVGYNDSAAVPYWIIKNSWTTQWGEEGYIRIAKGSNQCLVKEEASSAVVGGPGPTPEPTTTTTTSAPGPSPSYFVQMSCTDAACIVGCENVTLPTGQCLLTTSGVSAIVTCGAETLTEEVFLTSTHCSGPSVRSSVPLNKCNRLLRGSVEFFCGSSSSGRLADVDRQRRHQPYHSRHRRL
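Detergent-free condition (0.00005% Triton X-100) in acetate buffer pH 5.5 with DTT. 1.5 nM enzyme and compound were pre-mixed 15 min, then 2 uM Z-FR-AMC substrate added; reaction progress from fluorescence change between first and third reads (60 s).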
Cruzain inh Det: qHTS Assay for Promiscuous and Specific Inhibitors of Cruzain (with detergent). Cruzipain (Trypanosoma cruzi), P25779. purified cruzain, Z-FR-AMC fluorescence, 0.01% Triton. Potency, µM, for the others: max response, negative = inhibition, most hits filed as inhibitors. 200,000 tested, 0.43% active;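 also: plate controls were neutral wells for no effect and buffer without enzyme for full effect; nearly all actives have a fitted effect of over 40% in size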
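Cruzain (1.5 nM) preincubated 15 min at RT with compound in 100 mM sodium acetate pH 5.5, 5 mM DTT, 0.01% Triton X-100. Reaction started with 2 uM Z-FR-AMC; AMC fluorescence (ex 360/em 450 nm) change over 60 s gave rate.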
An asterisk follows results filed as active; ? = inconclusive. Most compounds without a hit are left out; they make up all but 2.4% or so of the library. Calls follow the shape of the dose curve; as a rule, active = well fitted curve in the direction sought with a large enough effect; inconclusive = small, poorly fitted or top-dose-only effect, or another doubt; inactive = no such curve, though single readings can be large; an effect the other way counts as inactive or inconclusive. Potency is read from the fitted curve at half-maximal effect.

SMILES	Cruzain inh noDet	Cruzain inh Det
COc1ccc(-n2c(SCC(=O)NCc3ccc(F)cc3)nc3c([nH]c4ccccc43)c2=O)cc1	-2%	-3%
CCc1ccc(NC(=O)Cn2c(=O)n(CCC(C)C)c(=O)c3cccnc32)cc1	-6%	-1%
CCc1c(C)sc2c1CCN(C(=O)Nc1ccccc1C(F)(F)F)C2c1ccccc1 (stereo not drawn)	-12%	-6%
CC1=C(C(N)=O)C(c2ccc(C)cc2)n2nc(SCc3ccccc3F)nc2N1 (stereo not drawn)	3%	-2%
O=C1O/C(=C/Br)CCC1c1cccc2ccccc12 (stereo not drawn)	-9%	-16%
C=CCn1c(=NC(=O)c2sc3ccccc3c2Cl)sc2cc(S(N)(=O)=O)ccc21	20µM*	-26%
O=C(Nc1nnc(CCS(=O)(=O)c2ccc3ccccc3c2)s1)c1ccc([N+](=O)[O-])cc1	13µM*	-1%
CCOC(=O)COc1ccc(-c2nnn(CC(=O)Nc3ccccc3)n2)cc1	0%	1%
CC(=O)Nc1cc(C(=O)OCC(=O)c2ccccc2)ccc1C	3%	1%
N=C(N)SCCc1ccc(OCc2ccc([N+](=O)[O-])cc2)cc1	11%	-5%
CCC(C(=O)NCc1ccc2c(c1)CCN2C(=O)c1ccc(F)cc1)c1ccccc1 (stereo not drawn)	11%	-1%
CCOC(=O)C1CCN(C(=O)CSc2n[nH]c(-c3ccccc3Cl)n2)CC1	-2%	2%
O=[N+]([O-])c1ccc(N/N=C/c2c[nH]c3ccccc23)cc1	25µM*	-4%
Cc1cc(NC(=O)CCN2C(=O)C3C4CCC(C4)C3C2=O)c(C)cc1Br (stereo not drawn)	1%	0%
COc1cccc(CNC(=O)C(NS(=O)(=O)c2ccc3c(c2)oc(=O)n3C)C(C)C)c1 (stereo not drawn)	6%	-1%
COc1ccc(CCNC(=O)c2sc3ccccc3c2Cl)cc1OC	9%	-11%
Cc1nnc(N/N=C\c2ccc(-c3ccccc3[N+](=O)[O-])o2)n1N	13µM*	14µM*
Cn1nnnc1Sc1ncnc2scc(-c3ccccc3)c12	16µM*	3%
Cc1cc(C)c(Cn2c(=O)n(Cc3ccccc3)c(=O)c3c(C)c(C)sc32)c(C)c1	-4%	-3%
Cc1ccc(NC(=O)Cc2coc3c(C)c(C)ccc23)c(C)c1	-21%	-4%
CC(=O)Nc1ccc(NC(=O)c2cc(-c3ccc4c(c3)OCCO4)on2)cc1	-8%	0%
O=C(NCC(c1cccnc1)N1CCc2ccccc21)c1cccc(Br)c1 (stereo not drawn)	5%	-4%
Clc1ccc(-c2nnc(-c3ccco3)nc2N2CCCCC2)cc1	-27%	-21%
O=C1OC2C[C@H]1[C@@H]1C(=O)N(Cc3ccccc3)CCC1C2I (stereo partly drawn)	-3%	2%
Cc1ccccc1-c1ccc2ncnc(NCCN3CCOCC3)c2c1	-3%	-3%
SMILES	Cruzain inh noDet	Cruzain inh Det
O=C(COC(=O)c1c2c(nc3ccccc13)CCCC2)Nc1ccc2c(c1)OCO2	25µM*	-6%
COc1ccc(CCNC(=O)c2ccc(Cn3c(=O)c4ccccc4n(Cc4cccc(Cl)c4)c3=O)cc2)cc1OC	-22%	-2%
COc1cccc(/C=N/NC(=O)CSc2ccccc2C)c1O	-6%	-7%
COc1ccc(C(=O)Nn2c(SCC(=O)c3ccccc3)nc3ccccc3c2=O)cc1	?	-4%
Cc1ccc(-c2nc3cc(NC(=O)c4cc(Br)ccc4Cl)ccc3o2)cc1	-26%	-1%
COC(=O)c1c(NC(=O)CSc2nnnn2-c2ccccc2)sc2c1CCC(C)C2 (stereo not drawn)	20µM*	-1%
N/C(=N\OC(=O)c1ccc2ccccc2c1)c1ccc(Br)cc1	10µM*	-2%
CCCC12CN3CC(CCC)(CN(C1)C3c1ccccc1)C2=O (stereo not drawn)	6%	1%
C(=C\c1nc(-c2ccccc2)oc1Nc1ccc2ccccc2c1)/c1ccccc1	25µM*	3%
CCn1cc(C(=O)N2CCN(c3cccc(Cl)c3)CC2)c(=O)c2cc(S(=O)(=O)N3CCCCC3)ccc21	?	-12%
COc1cccc(N2C(=O)C(CC(=O)Nc3ccc(F)cc3)N(CCC3=CCCCC3)C2=O)c1 (stereo not drawn)	-3%	-6%
COc1ccc(NS(=O)(=O)c2ccc(N/N=C(\C)c3ccncc3)c([N+](=O)[O-])c2)cc1	13µM*	-8%
CN1C(C)(C)CC(=NOC(=O)c2ccccc2)CC1(C)C	2%	-1%
Cc1nc(S(=O)(=O)N2CCN(c3ccc(Cl)cc3)CC2)cn1C	-3%	0%
CC(CCc1ccccc1)NC(=O)c1ccc(C(=O)NC(C)CCc2ccccc2)cc1 (stereo not drawn)	25µM*	1%
Cn1c(=O)cnc2cnc(Nc3ccccc3)nc21	25µM*	-6%
